# Measurements as given in article PMC4336329 (PLoS ONE, 2015).
# Among all 310,000 compounds or so, about 2,200 (0.71%) showed an effect of 50% or more. Effects have a minus sign here. This excerpt belongs to a sample that is enriched for strong results.
# Target: human ether-à-go-go-related gene (hERG) potassium channel (human, UniProt Q12809)
# Assay: primary screen, population patch clamp on CHO cells stably expressing hERG; higher = less effect of the substance
# Sequence of human ether-à-go-go-related gene (hERG) potassium channel (Q12809 whole entry, looked up): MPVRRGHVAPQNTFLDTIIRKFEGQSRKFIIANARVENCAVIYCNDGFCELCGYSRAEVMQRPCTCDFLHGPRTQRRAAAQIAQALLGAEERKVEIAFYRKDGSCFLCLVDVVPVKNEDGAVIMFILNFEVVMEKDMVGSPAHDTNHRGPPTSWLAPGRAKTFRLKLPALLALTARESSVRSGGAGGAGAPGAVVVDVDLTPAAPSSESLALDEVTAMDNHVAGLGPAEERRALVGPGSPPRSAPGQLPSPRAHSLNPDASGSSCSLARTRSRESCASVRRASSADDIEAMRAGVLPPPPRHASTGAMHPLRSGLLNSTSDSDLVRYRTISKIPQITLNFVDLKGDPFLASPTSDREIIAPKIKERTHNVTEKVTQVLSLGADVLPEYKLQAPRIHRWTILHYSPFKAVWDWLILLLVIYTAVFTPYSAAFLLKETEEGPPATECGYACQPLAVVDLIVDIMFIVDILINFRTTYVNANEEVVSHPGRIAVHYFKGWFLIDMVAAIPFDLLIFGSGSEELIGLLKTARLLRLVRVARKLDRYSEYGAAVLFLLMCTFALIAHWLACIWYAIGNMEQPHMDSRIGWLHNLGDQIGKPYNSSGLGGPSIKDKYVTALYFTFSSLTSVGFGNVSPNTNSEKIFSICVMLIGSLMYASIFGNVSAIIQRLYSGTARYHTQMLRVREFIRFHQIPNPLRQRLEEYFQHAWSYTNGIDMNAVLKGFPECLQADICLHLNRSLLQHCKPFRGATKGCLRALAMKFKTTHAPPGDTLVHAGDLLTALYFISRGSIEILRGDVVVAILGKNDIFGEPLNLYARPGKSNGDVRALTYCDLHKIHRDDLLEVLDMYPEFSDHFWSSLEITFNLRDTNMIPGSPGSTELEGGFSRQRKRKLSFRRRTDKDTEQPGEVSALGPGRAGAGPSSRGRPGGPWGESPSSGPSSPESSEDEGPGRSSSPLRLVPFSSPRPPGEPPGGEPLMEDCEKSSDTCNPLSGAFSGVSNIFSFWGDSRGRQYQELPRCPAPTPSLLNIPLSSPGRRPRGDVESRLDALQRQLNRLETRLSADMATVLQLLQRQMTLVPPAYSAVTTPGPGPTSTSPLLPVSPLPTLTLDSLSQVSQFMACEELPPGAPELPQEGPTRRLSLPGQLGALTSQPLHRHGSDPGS
row,SMILES,"hERG current change (%, negative = inhibition) at 1uM [%]"
1,O=C(O)c1cc(-c2ccc(N3CCOCC3)cc2)nn1-c1ccc(F)cc1F,12.7
2,COc1ccc(N2C(=O)C(OC(C)=O)C2c2ccc(C)cc2)cc1 (centres unmarked),7.38
3,CC(=O)c1cccc(NC(=O)/C(=C/c2ccco2)NC(=O)c2ccco2)c1,10.1
4,O=C(Nc1cccc(-c2cccc(F)c2)c1)C1CCN(C2CCC2)CC1,-26.1
5,O=C(CSc1nnc(-c2ccc(O)cc2)o1)Nc1cccc(O)c1,17.7
6,Cc1ccc(-c2cc(C(=O)Nc3cccnc3)c3ccccc3n2)s1,12.1
7,Cc1cccc(NS(=O)(=O)c2cccs2)n1,17.6
8,Cc1cc(Br)ccc1OCCOCCN1CCCC1.O=C(O)C(=O)O,-9.41
9,C[n+]1c2n(c3ccccc31)N=C(c1ccc(Br)cc1)CS2.[Br-],-53.1
10,CCCn1c(=N)c(C#N)cc2c(=O)n3cccc(C)c3nc21,-20.2
11,Cc1sc2nc(CN3CCOCC3)nc(NS(=O)(=O)c3ccc4c(c3)OCCO4)c2c1C,13.1
12,Cc1ccc(N2CC(C(=O)Nc3ccc(S(=O)(=O)N4CCOCC4)cc3)CC2=O)cc1Cl (centres unmarked),7.84
13,COCCNC(=S)NC12CC3CC(CC(C3)C1)C2,11.3
14,Fc1cccc(NC(=S)NNc2ccccc2)c1,10.7
15,CC(=O)c1ccc(Nc2c3c(c(C#N)c4nc5ccccc5n24)CCC3)cc1,-67
16,CCN(CC)CCSc1nc2ccccc2n1Cc1ccccc1.Cl,-79
17,O=C1CC2(CCN(C(=O)c3c(F)cccc3F)CC2)Oc2ccccc21,-3.63
18,Cc1cccc(OCC(=O)Nc2ccncc2)c1,6.41
19,COc1cc2c(cc1OC)C1Cc3ccc(OC)c(OC)c3C[N+]1([O-])CC2 (centres unmarked),14.1
20,C#CCNC(=O)C1=C[C@H](c2ccc3c(c2)OCO3)C[C@H](OCCCCO)O1,15
21,CC(=O)Nc1ccc(-n2c(C)ccc2C)cc1,12.9
22,CCC(CC)c1nnc(NC(=O)c2cccc(S(=O)(=O)N3CCc4ccccc43)c2)s1,13.3
23,C=CCn1c(SCC(=O)Nc2sccc2C(N)=O)nc2ccc(Cl)cc2c1=O,1.53
24,CCOc1ccc(NC(=O)CN(C)C(=O)c2ccc(COc3ccccc3)cc2)cc1OCC,4.94
25,C[C@H](NC(=O)c1nc[nH]c1C(=O)N[C@@H](Cc1ccccc1)C(=O)OCc1ccccc1)C(=O)OC(C)(C)C,10.7
26,COc1ccc(-n2c(-c3ccc(Cl)cc3)c[n+]3c2CCc2ccccc2-3)cc1.[Br-],-70.3
27,CS(=O)(=O)c1ccccc1C(=O)N(CCc1ccccc1)Cc1ccccc1,9.2

row,SMILES,"hERG current change (%, negative = inhibition) at 1uM [%]"
1,O=C(C1CC1)N1CCN(c2ccnc3cc(Cl)ccc23)CC1,-31.6
2,COc1ccc(N2CCN(C(=O)CC34CC5CC(CC(C5)C3)C4)CC2)c([N+](=O)[O-])c1,10.3
3,COc1cc(NC(=O)[C@H]2CSCN2C(=O)[C@@H]2CCC(=O)N2)cc(OC)c1OC,10.8
4,O=C(CN1CCN(C(C(=O)Nc2ccc(F)cc2)c2ccccc2)CC1)NC1CC1 (centres unmarked),-2.24
5,COC(=O)C1=CN(Cc2ccc(OC)c(OC)c2)C=C(C(=O)OC)C1c1ccc(F)cc1,4.21
6,Cc1cc(C)n2nc(NCc3cccc(Br)c3)nc2n1,-32.1
7,Cc1ccc([N+](=O)[O-])c2c1C(N1CC(C)OC(C)C1)C(C)(C)O2 (centres unmarked),17.1
8,Cc1cccn2c(=O)c3cc(C(=O)NC4CCCCC4)c(=N)n(Cc4ccc(F)cc4)c3nc12,-16
9,Cc1c(C(=O)NCc2ccccc2CN2CCCC2)oc2ccc(F)cc12,-57.4
10,COc1ccc(CC(=O)Oc2cc(C)[nH]c(=O)c2[N+](=O)[O-])cc1,4.19
11,COc1ccc2[nH]c(CN3CCN(CC=C(C)C)C(CCO)C3)c(C)c2c1 (centres unmarked),10.7
12,O=C(CCN1CCN(c2ccccc2)CC1)N/N=C/c1ccccc1O,9.66
13,CCN1CCN(c2ccc(NC(=O)c3cccc(F)c3)cc2Cl)CC1,-8.27
14,COCCn1c(SCC(=O)N2CCOCC2)nc2ccccc2c1=O,5.32
15,CC(C(=O)N(C)Cc1ccccc1)N1CCN(C/C=C/c2ccccc2)CC1 (centres unmarked),-73.5
16,Cc1cccc(-n2nc([N+](=O)[O-])c(=NC3CCN(Cc4ccccc4)CC3)n2O)c1,-55.4
17,CCOC(=O)c1c(NC(=O)c2ccc(N3C(=O)[C@@H]4[C@H](C3=O)[C@H]3C=C[C@@H]4C3)cc2)sc2c1CCCC2,4.8
18,Cc1cc(C)c(S(C)(=O)=O)c(S(=O)c2ccc(Cl)cc2)n1 (centres unmarked),3.19
19,Cl.OCCCN1CCN(CCCOc2ccccc2-c2ccccc2)CC1,-57.7
20,CCOC(=O)c1cnc2ccccc2c1NCc1ccco1,-14.7
21,CCN(CC)CCNC(C(=O)Nc1ccc([N+](=O)[O-])cc1Br)c1ccccc1 (centres unmarked),-86.5
22,O=[N+]([O-])c1ccc(-c2ccc(S(=O)(=O)NCCN3CCCC3)cc2)cc1,-77.3
23,S=c1[nH]nc(-c2ccc(Cl)cc2)n1-c1ccc(Cl)cc1,9.56
24,COc1ccc(C)cc1NC(=O)COC(=O)C1CC1,6.74
25,COc1ccccc1C1=NOC(C(=O)N2CCN(C(=O)c3ccco3)CC2)C1 (centres unmarked),8.33
26,CCOC(=O)C1(CCOc2ccccc2)CCN(C(=O)c2cncs2)CC1,-27.4
